Read-out in assay [1]: Matrix Metallopeptidase 9 (MMP9), MMP9 (gene 4318)
The assay can be described thus: BSK_KF3CT_MMP9: BioMAP Diversity Plus: KF3CT Assay for Matrix Metallopeptidase 9 (MMP9) Biomarker Activity (AID 2283074).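 Further: MMP9 protein level quantified by ELISA in the co-culture.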 To be noted: primary human keratinocytes with fibroblasts; actives raise or lower the signal. The procedure, abridged: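 Human keratinocyte/foreskin fibroblast co-culture; compound added; 24 h; MMP-9 by ELISA; bidirectional fit vs DMSO baseline.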

Read-out in assay [2]: urokinase plasminogen activator (uPA), PLAU (gene 5328)
The assay can be described thus: BSK_KF3CT_uPA: BioMAP Diversity Plus: KF3CT Assay for urokinase plasminogen activator (uPA) Biomarker Activity (AID 2283075). To be noted: primary human keratinocytes with fibroblasts; actives raise or lower the signal. The procedure, abridged:
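ELISA readout of uPA, analyzed for signal gain or loss relative to DMSO, from a human primary keratinocyte–foreskin fibroblast co-culture measured 24 h after chemical treatment.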

Read-out in assay [3]: CD40, CD40 (gene 958)
The assay can be described thus: BSK_LPS_CD40: BioMAP Diversity Plus: LPS Assay for CD40 Biomarker Activity (AID 2283076). The settings on record: primary human HUVEC with PBMC; actives raise or lower the signal. The procedure, abridged: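 HUVEC plus PBMC co-culture stimulated with LPS; CD40 quantified by ELISA 24 h after compound dosing. Fitting was bidirectional relative to DMSO. SRB staining of parallel cultures flagged overt cytotoxicity.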

Read-out in assay [4]: E-selectin (Homo sapiens) (UniProt P16581)
The assay is described as follows: BSK_LPS_Eselectin: BioMAP Diversity Plus: LPS Assay for Eselectin Biomarker Activity (AID 2283077). The settings on record: primary human HUVEC with PBMC; actives raise or lower the signal. The procedure, abridged:
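Human umbilical vein endothelial cells co-cultured with PBMC under LPS stimulation; cell-surface E-selectin measured by ELISA 24 h after dosing. Change in either direction versus DMSO, with SRB total-protein staining in parallel cultures for cytotoxicity.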

Read-out in assay [5]: Interleukin-8 (IL8), CXCL8 (gene 3576)
The assay can be described thus: BSK_LPS_IL8: BioMAP Diversity Plus: LPS Assay for Interleukin-8 (IL8) Biomarker Activity (AID 2283078). To be noted: primary human HUVEC with PBMC; actives raise or lower the signal. The procedure, abridged: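 Human umbilical vein endothelial cells co-cultured with PBMC, LPS-stimulated, exposed to compound for 24 h. IL-8 quantified by ELISA; fitted in both directions against DMSO, with SRB total-protein staining of parallel cultures for cytotoxicity.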

A short description of assay [6]: BSK_LPS_SRB: Viability Assessment in the BioMAP Diversity Plus: LPS Assay (AID 2283079).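 Further: total protein by sulforhodamine B absorbance as a cytotoxicity measure; measured one day after compound addition; fitted in both directions against DMSO so loss or gain of signal counts.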 The settings on record: primary human HUVEC with PBMC. Put shortly: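 Co-culture of human umbilical vein endothelial cells and PBMC, read 24 h after dosing. Total protein by 0.1% SRB staining after 10% TCA fixation, absorbance at 560 nm; bidirectional fit against DMSO.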
Read-out in assay [7]: Interleukin-1 alpha (IL1a), IL1A (gene 3552)
The assay can be described thus: BSK_LPS_IL1a: BioMAP Diversity Plus: LPS Assay for Interleukin-1 alpha (IL1a) Biomarker Activity (AID 2283080). The settings on record: primary human HUVEC with PBMC; actives raise or lower the signal. The procedure, abridged: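 Human umbilical vein endothelial cells co-cultured with PBMC and stimulated with LPS; IL-1a measured by ELISA 24 h after dosing. Bidirectional fitting against DMSO; cytotoxicity checked by SRB staining in parallel cultures.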

Read-out in assay [8]: Monocyte Chemoattractant Protein-1 (MCP1), CCL2 (gene 6347)
The assay is described as follows: BSK_LPS_MCP1: BioMAP Diversity Plus: LPS Assay for Monocyte Chemoattractant Protein-1 (MCP1) Biomarker Activity (AID 2283081).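 Further: secreted MCP-1 protein quantified by ELISA in culture supernatant.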 To be noted: primary human HUVEC with PBMC; actives raise or lower the signal. The procedure, abridged: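 Human umbilical vein endothelial cells co-cultured with PBMC, LPS-stimulated; secreted MCP-1 measured by ELISA 24 h after compound addition. Bidirectional curve fitting against DMSO baseline; SRB total-protein staining in parallel cultures for cytotoxicity.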

Assay [9] in a line: BSK_LPS_PGE2: BioMAP Diversity Plus: LPS Assay for Prostaglandin E2 (PGE2) Biomarker Activity (AID 2283082). To be noted: primary human HUVEC with PBMC; actives raise or lower the signal. Put shortly: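 Endpoint derived from bidirectional curve fitting versus DMSO of ELISA-measured PGE2 in LPS-stimulated human primary vascular co-culture (HUVEC with PBMC) harvested at 24 h.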

Read-out in assay [10]: Macrophage colony-stimulating factor (MCSF), CSF1 (gene 1435)
The assay is described as follows: BSK_LPS_MCSF: BioMAP Diversity Plus: LPS Assay for Macrophage colony-stimulating factor (MCSF) Biomarker Activity (AID 2283083). The settings on record: primary human HUVEC with PBMC; actives raise or lower the signal. Put shortly: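 HUVEC–PBMC co-culture, M-CSF measured by ELISA 24 h after chemical dosing. Fitted in both directions relative to DMSO as negative control; overt cytotoxicity assessed by SRB total-protein staining in parallel cultures.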

Read-out in assay [11]: Tissue Factor, F3 (gene 2152)
The assay is described as follows: BSK_LPS_TissueFactor: BioMAP Diversity Plus: LPS Assay for Tissue Factor Biomarker Activity (AID 2283084). The settings on record: primary human HUVEC with PBMC; actives raise or lower the signal. The procedure, abridged: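 Human umbilical vein endothelial cells co-cultured with PBMC were dosed with compound. Cell-surface CD142 was measured by ELISA 24 h later. Activity was fitted bidirectionally against DMSO, with SRB total-protein staining in parallel cultures for cytotoxicity.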

Read-out in assay [12]: Tumor necrosis factor (Homo sapiens) (UniProt P01375)
The assay is described as follows: BSK_LPS_TNFa: BioMAP Diversity Plus: LPS Assay for Tumour Necrosis Factor alpha (TNFa) Biomarker Activity (AID 2283085). To be noted: primary human HUVEC with PBMC; actives raise or lower the signal. Put shortly:
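Primary human vascular co-culture of HUVEC and PBMC; TNFa ELISA 24 h after treatment, analysed as increase or decrease relative to DMSO control.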

Read-out in assay [13]: Vascular cell adhesion molecule 1 (VCAM1), VCAM1 (gene 7412)
The assay can be described thus: BSK_LPS_VCAM1: BioMAP Diversity Plus: LPS Assay for Vascular cell adhesion molecule 1 (VCAM1) Biomarker Activity (AID 2283086). To be noted: primary human HUVEC with PBMC; actives raise or lower the signal. The procedure, abridged:
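Primary human vascular co-culture (umbilical vein endothelium plus PBMC) stimulated with LPS received chemical; 24 h later VCAM-1 was read by ELISA. Overt cytotoxicity was assessed by sulforhodamine B staining of parallel cultures at the same time point.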

Read-out in assay [14]: CD38, CD38 (gene 952)
The assay can be described thus: BSK_SAg_CD38: BioMAP Diversity Plus: SAg Assay for CD38 Biomarker Activity (AID 2283087). The settings on record: primary human HUVEC with PBMC; actives raise or lower the signal. The procedure, abridged:
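Fluorescence ELISA of cell-surface CD38 served as the read-out, with either increase or decrease fitted against DMSO controls. Cells were a human umbilical vein endothelium plus PBMC co-culture under SEB/TSST-1 stimulation, measured 24 h after dosing.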

Read-out in assay [15]: CD40, CD40 (gene 958)
The assay is described as follows: BSK_SAg_CD40: BioMAP Diversity Plus: SAg Assay for CD40 Biomarker Activity (AID 2283088). The settings on record: primary human HUVEC with PBMC; actives raise or lower the signal. The procedure, abridged: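 HUVEC plus PBMC co-culture, superantigen-activated, with CD40 read by ELISA 24 h after dosing. Curves fitted in both directions against DMSO. Overt cytotoxicity checked by parallel SRB total-protein staining.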

Read-out in assay [16]: CD69, CD69 (gene 969)
The assay is described as follows: BSK_SAg_CD69: BioMAP Diversity Plus: SAg Assay for CD69 Biomarker Activity (AID 2283089).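 Further: cell surface CD69 protein quantified by ELISA with fluorescence detection.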 To be noted: primary human HUVEC with PBMC; actives raise or lower the signal. The procedure, abridged: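 Endothelial/PBMC co-culture; chemical added; 24 h incubation; CD69 ELISA with fluorescence detection; bidirectional fit vs DMSO.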

Read-out in assay [17]: Monocyte Chemoattractant Protein-1 (MCP1), CCL2 (gene 6347)
The assay can be described thus: BSK_SAg_MCP1: BioMAP Diversity Plus: SAg Assay for Monocyte Chemoattractant Protein-1 (MCP1) Biomarker Activity (AID 2283090). The settings on record: primary human HUVEC with PBMC; actives raise or lower the signal. Put shortly:
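MCP-1 levels in the endothelial–PBMC SAg co-culture were quantified by ELISA at 24 h post-dosing; both increases and decreases versus DMSO scored. Cytotoxicity monitored by SRB total protein in parallel cultures.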

Read-out in assay [18]: E-selectin (Homo sapiens) (UniProt P16581)
The assay is described as follows: BSK_SAg_Eselectin: BioMAP Diversity Plus: SAg Assay for Eselectin Biomarker Activity (AID 2283091). To be noted: primary human HUVEC with PBMC; actives raise or lower the signal. Put shortly: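 Human umbilical vein endothelial cells co-cultured with peripheral blood mononuclear cells, SAg system. E-selectin is measured by ELISA 24 h after dosing and fitted bidirectionally against DMSO. Cytotoxicity is checked by SRB staining of parallel cultures.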

Read-out in assay [19]: Monokine induced gamma interferon (MIG), CXCL9 (gene 4283)
The assay can be described thus: BSK_SAg_MIG: BioMAP Diversity Plus: SAg Assay for Monokine induced gamma interferon (MIG) Biomarker Activity (AID 2283092). To be noted: primary human HUVEC with PBMC; actives raise or lower the signal. The procedure, abridged: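 Measures CXCL9 protein by ELISA in a human vascular primary-cell co-culture (umbilical vein endothelium with PBMC) 24 h after chemical addition. Activity is scored up or down from the DMSO control.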

Read-out in assay [20]: C-C motif chemokine 2 (Homo sapiens) (UniProt P13500)
The assay is described as follows: BSK_KF3CT_MCP1: BioMAP Diversity Plus: KF3CT Assay for Monocyte Chemoattractant Protein 1 (MCP1/CCL2) Biomarker Activity (AID 2283073). To be noted: primary human keratinocytes with fibroblasts; actives raise or lower the signal. The procedure, abridged: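 Human keratinocyte–foreskin fibroblast co-culture; MCP-1 measured by ELISA 24 h after dosing. Bidirectional fit vs DMSO; cytotoxicity tracked by SRB total protein in parallel cultures.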

The structures appear in SMILES notation. The source made the active and inactive calls. How the source made its calls: active means hit-call score of the fitted dose curve at least 0.9, where 1 is the maximum; inactive means score below 0.9.

Sequence of E-selectin (Homo sapiens) (P16581 whole entry, looked up): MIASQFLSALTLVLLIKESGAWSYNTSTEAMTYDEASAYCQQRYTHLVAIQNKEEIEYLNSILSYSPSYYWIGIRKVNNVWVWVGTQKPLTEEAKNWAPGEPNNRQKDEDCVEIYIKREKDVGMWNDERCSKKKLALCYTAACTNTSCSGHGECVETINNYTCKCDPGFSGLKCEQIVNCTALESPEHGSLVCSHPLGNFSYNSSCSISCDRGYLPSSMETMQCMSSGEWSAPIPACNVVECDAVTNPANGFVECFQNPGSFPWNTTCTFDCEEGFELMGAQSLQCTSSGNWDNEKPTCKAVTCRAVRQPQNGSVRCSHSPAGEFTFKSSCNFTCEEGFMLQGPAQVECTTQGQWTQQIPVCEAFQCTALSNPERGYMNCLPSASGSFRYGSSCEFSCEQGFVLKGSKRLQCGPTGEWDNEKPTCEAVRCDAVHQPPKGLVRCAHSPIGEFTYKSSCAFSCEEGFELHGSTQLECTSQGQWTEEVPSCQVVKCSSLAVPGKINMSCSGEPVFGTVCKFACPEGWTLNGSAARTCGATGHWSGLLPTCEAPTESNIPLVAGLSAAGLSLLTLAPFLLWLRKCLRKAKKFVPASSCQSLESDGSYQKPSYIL
Sequence of Tumor necrosis factor (Homo sapiens) (P01375 whole entry, looked up): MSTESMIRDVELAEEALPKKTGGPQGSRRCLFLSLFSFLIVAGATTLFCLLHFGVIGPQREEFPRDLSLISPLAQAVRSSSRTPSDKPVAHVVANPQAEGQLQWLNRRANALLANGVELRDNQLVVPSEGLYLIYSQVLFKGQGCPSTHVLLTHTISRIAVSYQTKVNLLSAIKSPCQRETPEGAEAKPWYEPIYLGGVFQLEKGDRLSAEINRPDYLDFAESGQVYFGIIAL

Broadly, the AC50 is the concentration giving half of the maximal activity seen. `CCCCCCCCc1ccc(O)cc1`: the AC50 in assay [1] is 28.8 µM (active); in [2], 31.6 µM (active); in [3], 31.5 µM (active); in [4] it was 37.8 µM (active); in assay [5], 36.5 µM (active); in assay [6], 34.1 µM (active). Further, the AC50 in [7] is 31 µM (active); in [8] it was 37.4 µM (active); in [9], 3.96 µM (active); in assay [10], 30.8 µM (active); in [11], 38.1 µM (active); in assay [12], 33.6 µM (active). Moreover, the AC50 in [13] was 30.5 µM (active); in assay [14], 31.2 µM (active); in [15] it was 32.2 µM (active); in assay [16], 31.7 µM (active); in assay [17], 32.6 µM (active); in [18], 29.2 µM (active). Further, in assay [19], the AC50 is 35.6 µM (active).

With `CCC(C)(C)c1ccc(O)c(C(C)(C)CC)c1`, the AC50 was 10.6 µM (active) in assay [20]; 10.3 µM (active) in assay [1]; 7.77 µM (active) in [2]; 13.6 µM (active) in assay [3]; 27 µM (active) in assay [4]; 28.1 µM (active) in [5]. For the same compound, the AC50 in [6] was 15 µM (active); in assay [7], 14.3 µM (active); in assay [8], 25.1 µM (active); in assay [10] it was 18.4 µM (active); in assay [11], 15.9 µM (active); in [12] it was 13.1 µM (active). In addition, the half-maximal activity concentration (AC50) is 25 µM (active) in assay [13]; 14.9 µM (active) in [14]; 13 µM (active) in [15]; 13.7 µM (active) in assay [16]; 9.83 µM (active) in assay [18]; 20.8 µM (active) in [19]. For the same compound, in assay [9], the result was inactive.
